The values that follow come from the supplement of paper PMC7556523.

Molecules are shown by their SMILES. A number with no mark means an inactive call.

In one assay the test system is Sporothrix brasiliensis CBS 133006. The assay can be described thus: growth inhibition relative to untreated control; higher = more growth inhibition (more antifungal activity), active = 80 or more; extreme values may be limits of the assay. The following applies: 1 µM; 48 h. In outline: (§1)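 The reported figure is percent growth inhibition relative to untreated cells, from quadruplicate runs. Yeast-form cells of the reference isolates at 1 x 10^5 CFU/ml were exposed to library compounds at a final 1 μM for 48 h at 35°C in 5% CO2, and growth was assessed by microscopy and spectrophotometric readings.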
Turning to `CC(C)(C)OC(=O)N1CCN(c2nccc(-c3ccc(-c4ccc(Cl)cc4)s3)n2)CC1`, the growth inhibition is 8%.
For the molecule `O=C(NCCc1ccccc1)c1cc(-c2cccnc2)cnc1NCC1CC1`, the growth inhibition was 0%.
As for `c1ccc(Oc2ccc(-c3cc(N4CCNCC4)[nH]n3)cc2)cc1`, the growth inhibition was 0%.
On the same count and under the same terms, the same measure for `COc1cc(C2=NCCN2)ccc1-c1cn(-c2cccc(C3=NCCN3)c2)nn1`: 14%.
On the same count and under the same terms, then `C[C@H](C(N)=O)N1CCCC[C@@H]1c1ccc(OCc2cccc(F)c2)cc1`, with 0%; and `CC[C@@H]([C@H](C)O)n1ncn(-c2ccc(N3CCN(c4ccc(OC[C@@H]5CO[C@@](Cn6cncn6)(c6ccc(F)cc6F)C5)cc4)CC3)cc2)c1=O`, with 73%.
Same read-out and setting: then `CCOC(=O)c1noc(N)c1-c1ccccc1`, with 16.5%.
Take `Cc1cc(C(=O)Nc2cnn(Cc3ccc(Cl)cc3Cl)c2)no1`: the growth inhibition was 5.75%.
Consider `CCc1ccc(S(=O)(=O)Nc2cc(CN3CCN(CCC(C)C)CC3)ccc2C)cc1`, for which the growth inhibition is 1.75%.
Turning to `CN1CCN(CCCOc2ncc(Nc3ncc(-c4ccc(C(F)(F)F)c(F)c4)nc3C(N)=O)cn2)CC1`, the growth inhibition was 12.5%.
Same read-out and setting: then `O=C(N[C@H](Cc1ccccc1)C(=O)Nc1ccccc1N1CCOCC1)c1cccs1`, with 7%.
In the case of `Cc1cnc(N2CCN[C@@H](Cc3ccccc3)C2)nc1Oc1ccc(-n2ccnc2)cc1`, the growth inhibition is 2.75%.
On to `C[C@H]1c2cccc(O)c2C(=O)C2=C(O)[C@]3(O)C(=O)C(C(N)=O)=C(O)[C@@H](N(C)C)[C@@H]3[C@@H](O)[C@@H]21`, for which the growth inhibition was 9.12%.
`Cc1ccc2nc(Cl)c(CNCc3cccs3)cc2c1`: the growth inhibition is 0%.
The same measure, in the same setting: then `Cc1ccc(S(=O)(=O)N2CCN(C(=O)c3cc(-c4ccccc4)n[nH]3)CC2)cc1`, with 1.5%.
Same read-out and setting: the same measure for `C[C@]1(O)C[C@@H](c2nc(-c3ccc4ccc(-c5ccccc5)nc4c3)c3c(N)nccn32)C1`: 6%.
In the case of `Cc1nnc(NC(=O)c2cn(-c3ccccc3)nc2-c2ccccc2C)o1`, the growth inhibition is 1.5%.
Take `NC(CC(=O)c1ccc(Cl)cc1Cl)C(Cl)(Cl)Cl` (stereo unspecified): the growth inhibition is 9.25%.
On to `CC(=O)N1CCc2cc3nc(C)cc(C)c3cc21`, for which the growth inhibition was 4%.
For `O=C(NCCN1CCCC1)c1cc(NCCCCN2CCC(F)(F)CC2)nc2ccc(Cl)cc12`, the growth inhibition was 2.75%.
As for `Cc1nnc(NCc2cccc(Cl)c2)c2ccccc12`, the growth inhibition was 3%.
Consider `CC(C)(C)OC(=O)N1CCN(c2cc(-c3ccc(Oc4ccccc4)cc3)n[nH]2)CC1`, for which the growth inhibition is 10.5%.
As for `Brc1c(-c2ccc3c(c2)OCO3)nc2ncccn12`, the growth inhibition was 19.5%.
Take `COc1ccc(-c2cnc3ccc(NCc4ccc(S(N)(=O)=O)cc4)nn23)cn1`: the growth inhibition was 26.8%.
Take `Clc1ccc(Cl)c(CO[C@H]2CCCC[C@@H]2n2ccnc2)c1`: the growth inhibition was 18%.
Take `CNc1snc(C)c1C(=O)NCCOc1ccc(OC)cc1`: the growth inhibition is 12.2%.
Same read-out and setting: the same measure for `COc1ccc(C(=N)N)cc1-c1cn(-c2ccc(C(=N)N)cc2)nn1`: 51.8%; for `CC(C)NCC(=O)Nc1cccc(C(=O)Nc2cccc(C(F)(F)F)c2)c1`: 11.5%; for `C[C@@H]1[C@H](O)[C@@H](C)/C=C/C=C/C=C/C=C/C=C/C=C/C=C/[C@H](O[C@@H]2O[C@H](C)[C@@H](O)[C@H](N)[C@@H]2O)C[C@@H]2O[C@](O)(C[C@@H](O)C[C@@H](O)[C@H](O)CC[C@@H](O)C[C@@H](O)CC(=O)O[C@H]1C)C[C@H](O)[C@H]2C(=O)O`: 24%.
For `Cc1cc(NC(=O)c2ccc(S(=O)(=O)N(Cc3ccccc3)C(C)C)cc2)no1`, the growth inhibition was 18.2%.
On the same count and under the same terms, the same measure for `CNC(=O)CNc1nc(-c2ccccn2)nc2scc(-c3ccccc3)c12`: 9.5%; for `N=C(N)Nc1ccc(-c2ccc(-c3ccc(N=C(N)N)c(Cl)c3)o2)cc1Cl`: 1.75%; for `CCS(=O)(=O)N(Cc1ccco1)Cc1cc2ccc(C)cc2nc1O`: 2.5%.
As for `Cc1cc(C)c2cc(C(=O)NC3CCCCCCC3)[nH]c2c1`, the growth inhibition is 6%.
For `COc1ccc2nc(C)cc(OCC(=O)NCc3ccccc3)c2c1`, the growth inhibition was 1.75%.
For `CN1CCN(c2nccc3[nH]c(-c4cccc(F)c4)cc23)CC1`, the growth inhibition was 2.5%.
Regarding `O=C(Nc1c(O)cccc1-c1nc2c(C(=O)O)cccc2o1)c1cc(-c2ccccc2)on1`, the growth inhibition is 38.2%.
Consider `CNC1C(OC2C(OC3C(O)C(O)C(N=C(N)N)C(O)C3N=C(N)N)OC(C)C2(O)C=O)OC(CO)C(O)C1O` (stereo unspecified), for which the growth inhibition is 6%.

In another assay the test system is Sporothrix schenckii ATCC 32286. Described as above. Conditions: 1 µM; 48 h. The gist of the method:
as §1
With `CC(C)(C)OC(=O)N1CCN(c2nccc(-c3ccc(-c4ccc(Cl)cc4)s3)n2)CC1`, the growth inhibition was 1%.
Turning to `O=C(NCCc1ccccc1)c1cc(-c2cccnc2)cnc1NCC1CC1`, the growth inhibition was 0%.
Consider `c1ccc(Oc2ccc(-c3cc(N4CCNCC4)[nH]n3)cc2)cc1`, for which the growth inhibition was 4%.
Still for that read-out and setting: the same measure for `COc1cc(C2=NCCN2)ccc1-c1cn(-c2cccc(C3=NCCN3)c2)nn1`: 1.25%; for `C[C@H](C(N)=O)N1CCCC[C@@H]1c1ccc(OCc2cccc(F)c2)cc1`: 2%.
Consider `CC[C@@H]([C@H](C)O)n1ncn(-c2ccc(N3CCN(c4ccc(OC[C@@H]5CO[C@@](Cn6cncn6)(c6ccc(F)cc6F)C5)cc4)CC3)cc2)c1=O`, for which the growth inhibition is 88.5% (active).
As to `CCOC(=O)c1noc(N)c1-c1ccccc1`, the growth inhibition is 0%.
Regarding `Cc1cc(C(=O)Nc2cnn(Cc3ccc(Cl)cc3Cl)c2)no1`, the growth inhibition was 12%.
Consider `CCc1ccc(S(=O)(=O)Nc2cc(CN3CCN(CCC(C)C)CC3)ccc2C)cc1`, for which the growth inhibition is 21.2%.
On the same count and under the same terms, the same measure for `CN1CCN(CCCOc2ncc(Nc3ncc(-c4ccc(C(F)(F)F)c(F)c4)nc3C(N)=O)cn2)CC1`: 0%; for `O=C(N[C@H](Cc1ccccc1)C(=O)Nc1ccccc1N1CCOCC1)c1cccs1`: 7.25%.
`Cc1cnc(N2CCN[C@@H](Cc3ccccc3)C2)nc1Oc1ccc(-n2ccnc2)cc1`: the growth inhibition was 6.5%.
On the same count and under the same terms, then `C[C@H]1c2cccc(O)c2C(=O)C2=C(O)[C@]3(O)C(=O)C(C(N)=O)=C(O)[C@@H](N(C)C)[C@@H]3[C@@H](O)[C@@H]21`, with 10.5%; and `Cc1ccc2nc(Cl)c(CNCc3cccs3)cc2c1`, with 2.25%.
As for `Cc1ccc(S(=O)(=O)N2CCN(C(=O)c3cc(-c4ccccc4)n[nH]3)CC2)cc1`, the growth inhibition is 2%.
Still for that read-out and setting: the same measure for `C[C@]1(O)C[C@@H](c2nc(-c3ccc4ccc(-c5ccccc5)nc4c3)c3c(N)nccn32)C1`: 23%; for `Cc1nnc(NC(=O)c2cn(-c3ccccc3)nc2-c2ccccc2C)o1`: 22.8%.
`NC(CC(=O)c1ccc(Cl)cc1Cl)C(Cl)(Cl)Cl` (stereo unspecified): the growth inhibition was 14%.
Regarding `CC(=O)N1CCc2cc3nc(C)cc(C)c3cc21`, the growth inhibition was 0%.
Regarding `O=C(NCCN1CCCC1)c1cc(NCCCCN2CCC(F)(F)CC2)nc2ccc(Cl)cc12`, the growth inhibition is 8.5%.
Still for that read-out and setting: the same measure for `Cc1nnc(NCc2cccc(Cl)c2)c2ccccc12`: 8.75%; for `CC(C)(C)OC(=O)N1CCN(c2cc(-c3ccc(Oc4ccccc4)cc3)n[nH]2)CC1`: 0%; for `Brc1c(-c2ccc3c(c2)OCO3)nc2ncccn12`: 27.8%.
For `COc1ccc(-c2cnc3ccc(NCc4ccc(S(N)(=O)=O)cc4)nn23)cn1`, the growth inhibition was 18.2%.
Turning to `Clc1ccc(Cl)c(CO[C@H]2CCCC[C@@H]2n2ccnc2)c1`, the growth inhibition was 5.5%.
For the molecule `CNc1snc(C)c1C(=O)NCCOc1ccc(OC)cc1`, the growth inhibition is 7.5%.
`COc1ccc(C(=N)N)cc1-c1cn(-c2ccc(C(=N)N)cc2)nn1`: the growth inhibition was 0%.
On to `CC(C)NCC(=O)Nc1cccc(C(=O)Nc2cccc(C(F)(F)F)c2)c1`, for which the growth inhibition is 3.75%.
For the molecule `C[C@@H]1[C@H](O)[C@@H](C)/C=C/C=C/C=C/C=C/C=C/C=C/C=C/[C@H](O[C@@H]2O[C@H](C)[C@@H](O)[C@H](N)[C@@H]2O)C[C@@H]2O[C@](O)(C[C@@H](O)C[C@@H](O)[C@H](O)CC[C@@H](O)C[C@@H](O)CC(=O)O[C@H]1C)C[C@H](O)[C@H]2C(=O)O`, the growth inhibition is 16%.
As to `Cc1cc(NC(=O)c2ccc(S(=O)(=O)N(Cc3ccccc3)C(C)C)cc2)no1`, the growth inhibition was 2.75%.
As to `CNC(=O)CNc1nc(-c2ccccn2)nc2scc(-c3ccccc3)c12`, the growth inhibition was 3.75%.
In the case of `N=C(N)Nc1ccc(-c2ccc(-c3ccc(N=C(N)N)c(Cl)c3)o2)cc1Cl`, the growth inhibition is 0%.
Turning to `CCS(=O)(=O)N(Cc1ccco1)Cc1cc2ccc(C)cc2nc1O`, the growth inhibition was 2%.
Same read-out and setting: then `Cc1cc(C)c2cc(C(=O)NC3CCCCCCC3)[nH]c2c1`, with 6.25%.
Turning to `COc1ccc2nc(C)cc(OCC(=O)NCc3ccccc3)c2c1`, the growth inhibition is 14.8%.
As to `CN1CCN(c2nccc3[nH]c(-c4cccc(F)c4)cc23)CC1`, the growth inhibition is 19.5%.
For `O=C(Nc1c(O)cccc1-c1nc2c(C(=O)O)cccc2o1)c1cc(-c2ccccc2)on1`, the growth inhibition is 3.75%.
For the molecule `CNC1C(OC2C(OC3C(O)C(O)C(N=C(N)N)C(O)C3N=C(N)N)OC(C)C2(O)C=O)OC(CO)C(O)C1O` (stereo unspecified), the growth inhibition is 0%.
